The text below walks through data of PubChem BioAssay (NCI).

This test in a line: NCI Yeast Anticancer Drug Screen. Data for the sgs1 strain (AID 173).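 Also: 0% = growth of vehicle-only control cultures.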 The conditions noted are these: S. cerevisiae sgs1 mutant, stronger effect = higher value. As to the method:
Growth inhibition of yeast strains with defined genetic alterations is measured as a screen for potential anti-cancer activity. Selected strains with alterations in DNA damage repair or cell cycle control were exposed to compounds and growth inhibition was measured relative to vehicle treated controls. The strain used in this assay is sgs1

Structures are written as SMILES. This is part of a sample that, as a whole, favours compounds with a hit. Of some 79,000 tested, about 15% had one in any assay. A number with no mark means an inactive call. Calls of active or inactive are those of the source. Rule as the data show it: active = growth inhibition above about 70%; inactive = the rest.

`CCCCCCCN1C(=O)c2ccccc2C1=O`: the growth inhibition is 0% (at 1.2 µM); -1% (at 3.7 µM); 2% (at 11.0 µM); 14% (at 33.0 µM); 44% (at 100.0 µM).
As to `N#CCC(=O)N/N=C(\c1ccccc1)C(c1ccccc1)C1(O)C(=O)Nc2c(Cl)ccc(Cl)c21` (stereo not given), the growth inhibition by setting is: (at 1.2 µM) -1%; (at 3.7 µM) 0%; (at 11.0 µM) 1%; (at 33.0 µM) 11%; (at 100.0 µM) 37%.
The corresponding values for `O/N=c1/ccn(O)c2ccccc12` are 85% (active), 94% (active), 96% (active), 96% (active) and 96% (active).
For `O=[N+]([O-])c1ccc(C(c2c[nH]c3ccccc23)c2c[nH]c3ccccc23)cc1` the same measures were 33%, 98% (active), 97% (active), 95% (active) and 88% (active).
The corresponding values for `CCCCCCCCCC(=O)N(CCC)CCC` are -4%, -9%, -17%, 73% (active) and 98% (active).
On to `O=P(C(=S)Nc1c(Cl)cccc1Cl)(c1ccccc1)c1ccccc1`, for which the growth inhibition is 25% (at 1.2 µM); 13% (at 3.7 µM); 3% (at 11.0 µM); 18% (at 33.0 µM); 95% (active) (at 100.0 µM).
The corresponding values for `CC(=O)/C=C/c1cccc([N+](=O)[O-])c1` are 1%, 7%, 15%, 50% and 95% (active).
For `CC(C)OC(=O)NNc1cccc(Cl)c1` the same measures were 2%, 23%, 97% (active), 98% (active) and 98% (active).
